Results reported in PubChem BioAssay (Tox21).
“And” between values parts separate entries of the source, which are not always exact repeats. Identical values can stand only once. Inconclusive results are not listed. The source made the active and inactive calls. Unless noted, calls come from the whole dose curve; as a rule, active = well fitted curve in the direction sought with a large enough effect in the repeat runs; inconclusive = weak or mixed curves; inactive = no such curve, though single readings can be large; an effect the other way counts as inactive or inconclusive.

Key:
[1] = qHTS assay for small molecule agonists of the p53 signaling pathway (AID 651631; calls by dose curve; note: nearly all actives have a fitted effect of over 15% in size; note: potency is the fitted concentration of half-maximal effect)
Summary of the method: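 Readout was fluorescence from the LiveBLAzer FRET substrate, applied for 2 h at room temperature after 16 h compound exposure at 37 °C. Cells were the p53RE-bla HCT-116 line, with beta-lactamase driven by p53 response elements.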

[2] = qHTS assay for small molecules that induce genotoxicity in human embryonic kidney cells expressing luciferase-tagged ATAD5 (AID 651632); note: nearly all actives have a fitted effect of over 15% in size
Summary of the method: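 DMSO vehicle served as the control. HEK293T reporter cells, 16 hr at 37C, then 30 min Amplite at room temperature; ATAD5 induction is measured as luciferase activity.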

[3] = qHTS assay for small molecules that induce genotoxicity in human embryonic kidney cells expressing luciferase-tagged ATAD5 - cell viability (AID 651634; calls by dose curve; note: nearly all actives have a fitted effect of over 25% in size; note: potency is the fitted concentration of half-maximal effect)
Summary of the method: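 Here HEK293T cells with the ATAD5 luciferase reporter are incubated with test compounds for 15.5 hr, and cytotoxicity is then gauged by measuring protease activity in live cells using fluorescence.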

[4] = qHTS assay for small molecule disruptors of the mitochondrial membrane potential - cell viability (AID 720634; calls by dose curve;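 note: human HepG2 liver cancer cells; series mostly up to about 83 µM; nearly all actives have a fitted effect of over 20% in size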)
Summary of the method: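 Viability of HepG2 cells is scored from ATP content by luminescence; cells are exposed to compound for 1 hr at 37 C and 5% CO2, then dosed with m-MPI dye before the CellTiter-Glo reagent.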

[5] = qHTS assay to test for compound auto fluorescence at 590 nm (red) in HepG2 cells (AID 720674)
Summary of the method: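 HepG2 cells, 2,000 per well in MEM with 10% FBS, attached overnight at 37 C, then got 23 nL compound or DMSO. After 1 hr at 37 C, 5% CO2, red fluorescence was read at 540/590 nm against Rose Bengal sodium as reference.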

[6] = qHTS assay to test for compound auto fluorescence at 535 nm (green) in HepG2 cells (AID 720675)
[7] = qHTS assay to test for compound auto fluorescence at 590 nm (red) in HEK293 cells (AID 720679)
Summary of the method: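 Using HEK293 cells at 2,000 per well, the screen added 23 nL of each compound after cell attachment and incubated overnight (37C, 5% CO2). The plate reader then captured red-label fluorescence, Ex/Em 540/590nm.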

[8] = qHTS assay to test for compound auto fluorescence at 535 nm (green) in HEK293 cells (AID 720680)
[9] = qHTS assay to test for compound auto fluorescence at 535 nm (green) in HEK293 cell free culture (AID 720682)
Summary of the method: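 Compounds were pin-transferred into cell-free DMEM with 10% FBS, and green fluorescence was read at excitation 485 nm and emission 535 nm. Intensities were expressed as fluorescein-equivalent values.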

[10] = qHTS assay to test for compound auto fluorescence at 590 nm (red) in HEK293 cell free culture (AID 720683)
Summary of the method: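 Cell-free wells of DMEM with 10% FBS received compound, and intrinsic fluorescence was read at excitation/emission 540/590 nm. Values expressed as equivalence to Rose Bengal sodium.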

[11] = qHTS assay to test for compound auto fluorescence at 590 nm (red) in HepG2 cell free culture (AID 720684)
Summary of the method: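 Auto fluorescence equivalency versus Rose Bengal sodium, red channel Ex/Em 540/590 nm; compounds in cell-free MEM/10% FBS; DMSO vehicle control.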

[12] = qHTS assay to test for compound auto fluorescence at 460 nm (blue) in HepG2 cell free culture (AID 720685)
Summary of the method: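 Cell-free plates of MEM plus 10% FBS received 23 nL compound or DMSO vehicle; blue-channel (405/460 nm) intensity scored against triamterene as reference fluorophore.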

[13] = qHTS assay to test for compound auto fluorescence at 535 nm (green) in HepG2 cell free culture (AID 720686)
[14] = qHTS assay to test for compound auto fluorescence at 460 nm (blue) in HepG2 cells (AID 720687)
Summary of the method: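 HepG2 cells in MEM with 10% FBS, attached overnight at 37 C, were exposed to compound or DMSO for 1 hr at 37 C, 5% CO2. Blue fluorescence was read at 405/460 nm, with triamterene as reference fluorophore.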

[15] = biological target: Glucocorticoid receptor (Homo sapiens) (UniProt P04150); assay: qHTS assay to identify small molecule agonists of the glucocorticoid receptor (GR) signaling pathway (AID 720691; active = well fitted activation curve with a large enough effect in the signal ratio in the repeat runs, not every such curve was filed as active; the % refers to the signal ratio)
Summary of the method: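 Compounds in DMSO, alongside positive controls, were added to GR-bla HeLa reporter cells and incubated 18 h at 37 C; GRE-driven beta-lactamase was detected by fluorescence after 2 h with FRET substrate at room temperature.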

[16] = biological target: Glucocorticoid receptor (Homo sapiens) (UniProt P04150); assay: qHTS assay to identify small molecule antagonists of the glucocorticoid receptor (GR) signaling pathway (AID 720692; active = well fitted inhibition curve with a large enough effect in the signal ratio in the repeat runs, not every such curve was filed as active; the % refers to the signal ratio; note: potency is the fitted concentration of half-maximal effect)
Summary of the method: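 In a 1536-well cell format, compounds were added 4 h after seeding GR-bla HeLa cells, together with dexamethasone at 5 nM final; reporter activity was measured by FRET-substrate fluorescence following 18 h at 37 C.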

[17] = qHTS assay for small molecule disruptors of the mitochondrial membrane potential (AID 720635); note: potency is the fitted concentration of half-maximal effect
Summary of the method: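 HepG2 cells exposed to compound 1 hr at 37C, then Mito-MPS dye 30 min. Ratio read of aggregate (540/590 nm) versus monomer (490/535 nm) fluorescence.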

[18] = qHTS assay to test for compound auto fluorescence at 460 nm (blue) in HEK293 cells (AID 720678)
Summary of the method: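 Measured: blue fluorescence (Ex 405/Em 460 nm) of compound-treated HEK293 cells, incubated overnight at 37C with 5% CO2 and scaled to triamterene equivalents.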

[19] = qHTS assay to test for compound auto fluorescence at 460 nm (blue) in HEK293 cell free culture (AID 720681)
Summary of the method: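 Compounds were added to cell-free DMEM with 10% FBS and fluorescence read directly. The blue channel used 405 nm excitation and 460 nm emission, with triamterene as the reference fluorophore.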

[20] = qHTS assay for small molecule agonists of the p53 signaling pathway - cell viability (AID 651633; calls by dose curve; note: series mostly up to about 83 µM; nearly all actives have a fitted effect of over 30% in size)
Summary of the method: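 p53RE-bla cells were treated with compound for 16 hours at 37 C. Cytotoxicity was then measured as CellTiter-Glo luminescence after 30 min at room temperature.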

Measured: Potency

Sequence of Glucocorticoid receptor (Homo sapiens) (P04150 whole entry, looked up): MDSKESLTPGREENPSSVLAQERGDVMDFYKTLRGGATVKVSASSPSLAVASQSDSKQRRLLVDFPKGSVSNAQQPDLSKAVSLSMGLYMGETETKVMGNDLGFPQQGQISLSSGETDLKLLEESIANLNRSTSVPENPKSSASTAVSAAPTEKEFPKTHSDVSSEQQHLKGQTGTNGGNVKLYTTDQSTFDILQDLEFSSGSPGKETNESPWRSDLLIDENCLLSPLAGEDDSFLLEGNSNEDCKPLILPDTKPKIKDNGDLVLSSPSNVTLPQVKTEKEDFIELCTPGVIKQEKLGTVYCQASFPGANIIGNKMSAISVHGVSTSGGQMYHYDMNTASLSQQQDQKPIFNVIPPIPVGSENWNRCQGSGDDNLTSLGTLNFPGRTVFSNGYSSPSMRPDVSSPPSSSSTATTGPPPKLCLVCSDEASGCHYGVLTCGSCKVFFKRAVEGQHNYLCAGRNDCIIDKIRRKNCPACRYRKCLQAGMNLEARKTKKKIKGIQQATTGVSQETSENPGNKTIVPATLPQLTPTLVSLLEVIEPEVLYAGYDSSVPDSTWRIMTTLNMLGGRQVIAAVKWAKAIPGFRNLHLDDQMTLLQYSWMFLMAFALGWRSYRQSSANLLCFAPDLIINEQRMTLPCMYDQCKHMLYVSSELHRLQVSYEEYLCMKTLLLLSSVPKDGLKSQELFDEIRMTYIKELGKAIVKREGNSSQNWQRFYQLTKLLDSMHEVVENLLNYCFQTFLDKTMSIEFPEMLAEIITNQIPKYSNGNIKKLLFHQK

N#CC1(N=NC2(C#N)CCCCC2)CCCCC1
inactive: [1] | [2] | [3] | [4] | [5] | [6] | [7] | [8] | [9] | [10] | [11] | [12] | [13] | [14] | [15] | [16]

CCCCCCCCn1sccc1=O
inactive: [2] | [4] | [5] | [6] | [18] | [7] | [8] | [19] | [9] | [10] | [11] | [12] | [13] | [14] | [15]
active: [1] 12.2 µM and 25.5 µM | [17] 30.7 µM and 64.1 µM | [16] 49.1 µM and 36.3 µM

C=CCc1ccccc1O
inactive: [1] | [2] | [20] | [4] | [5] | [6] | [18] | [7] | [19] | [9] | [10] | [11] | [12] | [13] | [14] | [15] | [16]

FC(F)OC(F)(F)C(F)Cl (configuration not stated)
inactive: [1] | [3] | [4] | [17] | [5] | [6] | [18] | [7] | [19] | [9] | [10] | [11] | [12] | [13] | [14] | [15] | [16]

COC(=O)C1(O)c2ccccc2-c2ccccc21
inactive: [1] | [2] | [20] | [4] | [5] | [6] | [7] | [8] | [19] | [9] | [10] | [11] | [12] | [13] | [14] | [15] | [16]

C=CCOC(=O)C(C)(C)OC(=O)c1cc(-n2c(=O)cc(C(F)(F)F)n(C)c2=O)ccc1Cl
inactive: [1] | [2] | [20] | [4] | [5] | [6] | [18] | [7] | [8] | [9] | [10] | [11] | [12] | [13] | [14] | [15] | [16]

CC(C)(C)NCC(O)c1ccccc1Cl (configuration not stated)
inactive: [1] | [2] | [4] | [5] | [6] | [18] | [7] | [8] | [19] | [9] | [10] | [11] | [12] | [13] | [14] | [16]

Cc1ccc2c(C)cccc2c1
inactive: [1] | [2] | [3] | [4] | [5] | [6] | [18] | [7] | [8] | [19] | [9] | [10] | [11] | [12] | [13]

COc1ccc2c(c1OC)C(=O)O[C@H]2[C@@H]1c2cc3c(cc2CCN1C)OCO3
inactive: [1] | [2] | [20] | [4] | [5] | [6] | [18] | [7] | [8] | [19] | [9] | [10] | [11] | [12] | [13]

CCCCCl
inactive: [1] | [20] | [3] | [4] | [5] | [6] | [7] | [19] | [9] | [10] | [11] | [12] | [13] | [14] | [15] | [16]

CCCCCCCCCCCCCCCl
inactive: [1] | [2] | [4] | [17] | [5] | [6] | [18] | [7] | [8] | [9] | [10] | [11] | [12] | [13] | [15] | [16]

CCC[N+](CCC)(CCC)CCC
inactive: [1] | [2] | [3] | [4] | [17] | [5] | [6] | [18] | [7] | [8] | [9] | [10] | [11] | [12] | [13]

O=C=NC1CCCCC1
inactive: [1] | [20] | [3] | [4] | [5] | [6] | [7] | [8] | [19] | [9] | [10] | [11] | [12] | [13] | [14] | [16]

COc1cc(C[C@@H](C)N)c(OC)cc1Br
inactive: [1] | [2] | [3] | [4] | [5] | [6] | [18] | [7] | [8] | [19] | [9] | [10] | [11] | [12] | [13] | [14]

Oc1cccc(Cl)c1
inactive: [1] | [2] | [4] | [5] | [6] | [18] | [7] | [19] | [9] | [10] | [11] | [12] | [13] | [15] | [16]

O=C(CCl)CCl
active: [1] 24.3 µM | [3] 63.4 µM and 54.5 µM | [16] 43.6 µM
inactive: [5] | [6] | [18] | [7] | [8] | [9] | [10] | [11] | [12] | [13] | [15]

CCC(C)Cl (configuration not stated)
inactive: [1] | [2] | [3] | [4] | [17] | [5] | [6] | [18] | [7] | [8] | [19] | [9] | [10] | [11] | [12] | [13] | [14] | [15] | [16]

CN(C)C(=O)Nc1cccc(OC(=O)NC(C)(C)C)c1
inactive: [1] | [2] | [20] | [4] | [5] | [6] | [18] | [7] | [8] | [9] | [10] | [11] | [12] | [13] | [14] | [15] | [16]
